“And” between values parts separate entries of the source, which are not always exact repeats. Equal entries are not always repeated. Over roughly 5,300 compounds, “PER2::LUC luminescence relative to vehicle control” has its median near 0.96; the highest 2% begin near 1.3. The full list was thinned out, with the highest values kept by preference.
Test system: mPer2Luc MEF
Experiment: PER2::LUC luminescence relative to vehicle control (fold of vehicle); higher = higher PER2::LUC reporter signal
Conditions: 10 µM
Method in brief: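 The value is PER2::LUC luminescence expressed as fold of vehicle control. Mouse embryonic fibroblasts carrying the mPer2Luc reporter were seeded at ~3000 cells per well in 384-well plates and grown in DMEM with 10% FBS at 37 °C and 5% CO2. Compounds from commercial libraries were added at 10 μM 48 h after seeding, and luminescence was read with the ONE-Glo luciferase assay system 24 h and 30 h after treatment, followed by an alamarBlue viability assay.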

SMILES | PER2::LUC luminescence (time after treatment 24 h) | PER2::LUC luminescence (time after treatment 30 h)
C[n+]1ccc(C=Cc2ccc3ccccc3c2)cc1 | 0.908 | 1.07
NC(=O)C[n+]1cccc(C(=O)O)c1 | 1.18 | 1.08
CC(C)c1ccc2oc3nc(N)c(C(=O)O)cc3c(=O)c2c1 | 1.07 | 1.49
COc1ccc([C@@H](C)C(=O)c2ccc(O)cc2O)cc1 | 1.1 | 1.08
CC(C)=CCC[C@@H](C)[C@H]1CC[C@@]2(C)C3=C(CC[C@]12C)[C@@]1(C)CC[C@H](O)C(C)(C)[C@@H]1CC3 | 1.06 | 0.995
O=C(Nc1ccccc1)C12C=C1C(=NO)c1ccccc1O2 (configuration not stated) | 1.08 | 0.974
COc1ccc(-c2c(O)c3c(OC)c4c(cc3oc2=O)OC(C)(C)C=C4)cc1 | 1.5 | 1.46
C[C@@H]1CCO[C@H]2Cn3cc(C(=O)NCc4ccc(F)cc4F)c(=O)c(O)c3C(=O)N12 | 1.35 and 1.15 | 1.4 and 1.2
CC(C)CCC[C@@H](C)[C@H]1CC[C@H]2[C@@H]3CC=C4C[C@@H](O)CC[C@]4(C)[C@H]3CC[C@]12C | 0.926 | 0.923
COc1ccccc1C(=O)Nc1cccc(NC(=O)c2cccc(C)c2)c1 | 0.917 | 0.985
Cc1nnc(-c2sc(NC(=O)[C@H](C(C)C)n3c(=O)[nH]c4ccccc4c3=O)nc2C)o1 | 1.04 | 0.956
C[C@H]1COC2(CCN(c3nc(=O)c4cc(C(F)(F)F)cc([N+](=O)[O-])c4s3)CC2)O1 (racemic) | 1.32 | 1.39
O=c1c(O)c(-c2ccc(O)cc2)oc2cc(O)cc(O)c12 | 1.01 | 0.989
CN(Cc1ccccc1)c1ccc2cc(C(=O)O)c(=O)oc2c1 | 1.06 | 0.948
CCOc1ccc(C(Nc2ccccn2)c2ccc3ccc(C)nc3c2O)cc1C (configuration not stated) | 1.13 | 1.13
O=C(CCc1ccccc1)N1CCC(O)(Cn2cnc3cc(Cl)ccc3c2=O)CC1 | 0.949 | 0.916
O=c1oc2cc(O)ccc2c2oc3cc(O)ccc3c12 | 1.06 | 1.13
O=C(Nc1ccc(C(=O)O)c(O)c1)c1ccccc1 | 1.03 | 1.13
COc1ccc(CNC(=O)c2sc3nc(C)cc(C)c3c2N)cc1 | 0.953 | 0.979
O=c1cc(-c2ccccc2)oc2cccc(O)c12 | 1.25 | 1.42
CCCCNc1ccc(C(=O)OCCOCCOCCOCCOCCOCCOCCOCCOCCOC)cc1 | 1.07 | 0.94
CC(C)(Cc1nc(-c2ccc(O)cn2)no1)C(=O)NC1=C(C(=O)O)CCCC1 | 1.02 | 1.08

SMILES | PER2::LUC luminescence (time after treatment 24 h) | PER2::LUC luminescence (time after treatment 30 h)
COc1cccc(CNC(=O)Nc2nc(-c3ccncc3)cs2)c1 | 0.558 | 0.601
CC1(C)C=Cc2cc3ccc(=O)oc3cc2O1 | 1.26 | 1.48
O=C1CN(/N=C/C=C/c2ccc([N+](=O)[O-])o2)C(=O)N1 | 1.04 | 1.01
CCCCC(CC)COC(=O)C=Cc1ccc(OC)cc1 (configuration not stated) | 1.09 | 1.14
NC(=O)c1cccc(-c2cccc(OC(=O)NC3CCCCC3)c2)c1 | 1.27 | 1.36
CNC(=O)c1cc(Oc2ccc(NC(=O)Nc3ccc(Cl)c(C(F)(F)F)c3)cc2)ccn1 | 0.556 and 0.486 | 0.816 and 0.513
CCCCCCCCCCC1=C(C)C(=O)C(OC)=C(OC)C1=O | 1.02 | 0.992
O=C(/C=C/c1ccc(O)c(O)c1)O[C@@H]1C[C@](O)(C(=O)O)C[C@@H](O)[C@H]1O | 1.8 | 1.28
O=C(NCCN1CCOCC1)c1ccc(Cl)cc1 | 1.09 and 1.08 | 0.965 and 1.2
O=Nc1c(O)[nH]c2c(Cl)c(Cl)ccc12 | 1.05 | 1.07
C=CCCCCCCCCCCCC(O)CC(O)COC(C)=O (configuration not stated) | 0.894 | 0.95
Cc1cc(=O)oc2cc(O)ccc12 | 1.01 and 1.08 and 0.784 | 0.94 and 0.807 and 0.997
COc1ccc(C(=O)c2ccccc2)c(O)c1 | 1.22 | 1.21
Cn1cc(-c2ccc3nnc(Sc4ccc5nn(C)cc5c4)n3n2)cn1 | 0.782 | 0.785
CCOC(=O)C1=Cc2ccc(C(F)(F)C(F)(F)F)cc2N=C(N)C1 | 1.07 | 1.05
NC(N)=NCCC[C@H](NC(=O)[C@@H](N)Cc1ccc(O)cc1)C(=O)O | 1.04 | 0.909
CCC[C@@H]1C[C@@H](C(=O)N[C@@H]([C@H]2O[C@H](SC)[C@H](O)[C@@H](O)[C@H]2O)[C@H](C)Cl)N(C)C1 | 1.08 | 1.93
Nc1ccc(NC(=O)c2ccc(C(F)(F)F)cc2)nc1 | 1.01 | 0.976
O=c1cc(-c2ccc(O)c(O[C@@H]3O[C@H](CO)[C@@H](O)[C@H](O)[C@H]3O)c2)oc2cc(O[C@@H]3O[C@H](CO)[C@@H](O)[C@H](O)[C@H]3O)cc(O)c12 | 1.07 | 1.04
CN(C)[C@@H]1c2onc(OCc3ccccc3)c2C(=O)[C@@]2(O[Si](C)(C)C(C)(C)C)C(=O)C=CC[C@@H]12 | 0.723 | 0.75
COC(=O)CC1CC(c2ccc(O)cc2)=NO1 (configuration not stated) | 1.51 | 1.75
CC[C@H](C)[C@H]1O[C@]2(C=C[C@@H]1C)C[C@@H]1C[C@@H](C/C=C(\C)[C@@H](O[C@H]3C[C@H](OC)[C@@H](O[C@H]4C[C@H](OC)[C@@H](O)[C@H](C)O4)[C@H](C)O3)[C@@H](C)/C=C/C=C3\CO[C@@H]4[C@H](OC)C(C)=C[C@@H](C(=O)O1)[C@]34O)O2 | 0.767 | 0.843

SMILES | PER2::LUC luminescence (time after treatment 24 h) | PER2::LUC luminescence (time after treatment 30 h)
COc1cccc(C(=O)NCCN2CCN(c3ccc(Cl)cc3)CC2)c1 | 0.833 | 0.96
C=CCSSSCC=C | 1.32 | 1.05
CC[N+]1(C)C2CCC1CC(OC(=O)C1CCC(C(=O)OC3CC4CCC(C3)[N+]4(C)CC)(c3ccccc3)c3ccccc31)C2 (configuration not stated) | 0.898 | 0.961
COc1ccc2c(c1)OCc1c-2oc2cc(OC)ccc12 | 1.52 | 1.8
NC1CCN(O)C1=O (single isomer, unassigned; (-)) | 1.08 | 1.01
CSc1ccc(OCc2ncc([N+](=O)[O-])n2C)cc1 | 1.41 | 1.31
COC(=O)C(O)CCn1cnc2c(N)ncnc21 (configuration not stated) | 0.95 | 0.999
CCCCNc1ccc(C(=O)OCCN(C)C)cc1 | 1.04 | 0.965
COc1cccc(OC)c1C(=O)N[C@@H]1C(=O)N2[C@@H]1SC(C)(C)[C@@H]2C(=O)O | 0.867 | 0.823
CC(C)NC[C@@H](O)COc1ccc(CC(N)=O)cc1 | 1.01 | 0.958
CC1=CC[C@@]2(C)CC[C@@](O)(C(C)C)[C@@H]2[C@@H](OC(=O)c2ccc(O)cc2)C1 | 1.08 | 1.15
O=C(CCCCCCCCCCCCC1CCCC1)Nc1ccc(S(=O)(=O)c2ccc(NC(=O)CCCCCCCCCCCCC3CCCC3)cc2)cc1 | 1.06 | 1.02
O=c1c(O)c(-c2ccc(O)cc2O)oc2cc(O)cc(O)c12 | 0.955 | 0.963
O=C1c2ccccc2C(=O)C1c1ccccc1 | 1.05 and 0.913 | 1 and 0.991
NC1(C(=O)O)CCc2cc(P(=O)(O)O)ccc21 (racemic) | 1.03 | 1.01
COc1ccc(CC(=O)c2ccc(O)cc2O)cc1 | 1.63 | 1.51
COC(=O)c1ccc2c(c1)nc(NC(=O)c1ccccc1)n2CCCc1ccccc1 | 1.09 | 0.933
Cc1c(OCC(F)(F)F)ccnc1C[S@@+]([O-])c1nc2ccccc2[nH]1 | 1.68 and 1.14 | 1.73 and 1.12
O=C1NC(=O)/C(=C/c2cccc(C(F)(F)F)c2)S1 | 1.02 | 1.06
Cc1nc(C#Cc2cccnc2)cs1 | 1.15 | 1.26
C[C@H](CCC(=O)NCC(=O)NCCS(=O)(=O)O)[C@H]1CC[C@H]2[C@@H]3[C@H](O)C[C@@H]4C[C@H](O)CC[C@]4(C)[C@H]3C[C@H](O)[C@]12C | 0.886 | 0.904
OC[C@H]1O[C@@H](n2cnc3c(NC4CCCC4)ncnc32)[C@H](O)[C@@H]1O | 0.965 | 0.991

SMILES | PER2::LUC luminescence (time after treatment 24 h) | PER2::LUC luminescence (time after treatment 30 h)
O=C(NC[C@@H]1CN(c2ccc(N3CCOCC3=O)cc2)C(=O)O1)c1ccc(Cl)s1 | 0.948 | 0.975
COc1cc(/C=C/c2ccc(O)cc2)cc(OC)c1 | 1.03 | 0.93
CCCC1(C)C(C#N)(C#N)C1(C#N)C#N | 1.15 | 1.04
CO/S(=N\S(=O)(=O)c1ccc(Cl)cc1)c1ccc([N+](=O)[O-])cc1 (configuration not stated) | 0.994 | 1.22
CC[C@H](C)[C@@H]([C@@H](CC(=O)N1CCC[C@H]1[C@H](OC)[C@@H](C)C(=O)N[C@@H](Cc1ccccc1)c1nccs1)OC)N(C)C(=O)[C@@H](NC(=O)[C@@H](NC)C(C)C)C(C)C | 0.338 | 0.385
O=C(CCc1ccc(O)cc1)c1c(O)cc(O)cc1OC1OC(CO)C(O)C(O)C1O (configuration not stated) | 1.02 | 0.948
CC1NC(=O)NC1=O (configuration not stated) | 0.946 | 0.877
Cc1ccc2c(Nc3ccc(Cl)cc3)nccc2c1Nc1ncccc1-c1ncnc2nc[nH]c12 | 0.42 | 0.349
CCN1CCN(Cc2ccc(NC(=O)c3ccc(C)c(/C=C/c4cnc5[nH]ccc5c4OC)c3)cc2C(F)(F)F)CC1 | 0.349 | 0.394
NC1(C(=O)O)C[C@@H](C(=O)O)[C@H](C(=O)O)C1 (racemic) | 0.98 | 0.892
O=C[C@H](O)[C@H]1OC(=O)[C@@H](O)[C@H]1O | 1.14 | 0.922
CON(Cc1ccc(F)cc1)C(=O)/C=C(\O)C(=O)O | 0.942 | 0.968
CC1(C)O[C@@H]2C[C@H]3[C@@H]4CCC5=CC(=O)C=C[C@]5(C)[C@@]4(F)[C@@H](O)C[C@]3(C)[C@]2(C(=O)CO)O1 | 0.583 | 1.35
CC1(C)CCC(C)(C)c2cc(NC(=O)c3ccc(C(=O)O)cc3)ccc21 | 1.77 | 1.63
O=C(Nc1ccc(Cl)cc1CN1C(=O)c2ccccc2C1=O)c1ccccc1O | 1.03 | 1.02
NC(=O)c1ncn([C@@H]2O[C@H](CO)[C@@H](O)[C@H]2O)c1N | 1.32 and 0.733 | 1.18 and 0.988
Cc1oncc1C(=O)Nc1ccc(C(F)(F)F)cc1 | 1.35 | 1.82
COc1ccc(/C=C/c2ccccc2F)cc1 | 1.2 | 1.26
COc1cc(C(=O)O)cc(OC)c1O | 1.06 | 1.08
COc1cc(O)c2c(=O)c(O)c(-c3ccccc3)oc2c1 | 0.99 | 1.06

— the supplement of paper PMC9334596
